# Reference: ChEMBL document CHEMBL1961873, “Compounds: GSK PKIS; Assays: Nanosyn kinase panel” (2012)
# Key:
# [1] = target: Sphingosine kinase 1 (Homo sapiens) (UniProt Q9NYA1); details: at 1 µM;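 also: mean SPHK1 inhibition value reported from the GSK PKIS kinase panel screen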
# [2] = target: T1, Sphingosine kinase 2 (Homo sapiens) (UniProt Q9NRA0); details: at 0.1 µM
# T1 sequence (whole entry): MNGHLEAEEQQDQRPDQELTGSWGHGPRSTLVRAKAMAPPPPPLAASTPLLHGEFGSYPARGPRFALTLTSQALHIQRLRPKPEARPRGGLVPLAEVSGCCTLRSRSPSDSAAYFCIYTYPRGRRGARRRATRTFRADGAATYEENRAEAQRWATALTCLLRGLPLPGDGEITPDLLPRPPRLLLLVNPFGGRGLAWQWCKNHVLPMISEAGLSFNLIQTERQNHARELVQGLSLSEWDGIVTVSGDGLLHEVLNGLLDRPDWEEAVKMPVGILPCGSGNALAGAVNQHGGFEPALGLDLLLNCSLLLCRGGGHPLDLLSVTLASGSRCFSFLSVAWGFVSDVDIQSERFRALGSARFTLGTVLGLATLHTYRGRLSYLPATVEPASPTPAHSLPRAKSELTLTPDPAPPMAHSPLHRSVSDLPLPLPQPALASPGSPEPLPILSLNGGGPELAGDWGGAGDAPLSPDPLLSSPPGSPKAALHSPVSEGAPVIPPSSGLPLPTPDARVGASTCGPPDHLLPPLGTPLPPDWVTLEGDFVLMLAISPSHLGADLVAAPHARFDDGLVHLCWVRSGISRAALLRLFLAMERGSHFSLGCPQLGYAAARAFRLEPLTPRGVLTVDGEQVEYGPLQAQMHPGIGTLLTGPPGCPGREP
# [3] = target: T1, Sphingosine kinase 2 (Homo sapiens); details: at 1 µM
# [4] = target: Casein kinase II subunit alpha (Homo sapiens) (UniProt P68400); details: at 0.1 µM
# [5] = target: Casein kinase II subunit alpha (Homo sapiens) (UniProt P68400); details: at 1 µM
# [6] = target: T2, Inhibitor of nuclear factor kappa-B kinase subunit alpha (Homo sapiens) (UniProt O15111); details: at 0.1 µM
# T2 sequence (whole entry): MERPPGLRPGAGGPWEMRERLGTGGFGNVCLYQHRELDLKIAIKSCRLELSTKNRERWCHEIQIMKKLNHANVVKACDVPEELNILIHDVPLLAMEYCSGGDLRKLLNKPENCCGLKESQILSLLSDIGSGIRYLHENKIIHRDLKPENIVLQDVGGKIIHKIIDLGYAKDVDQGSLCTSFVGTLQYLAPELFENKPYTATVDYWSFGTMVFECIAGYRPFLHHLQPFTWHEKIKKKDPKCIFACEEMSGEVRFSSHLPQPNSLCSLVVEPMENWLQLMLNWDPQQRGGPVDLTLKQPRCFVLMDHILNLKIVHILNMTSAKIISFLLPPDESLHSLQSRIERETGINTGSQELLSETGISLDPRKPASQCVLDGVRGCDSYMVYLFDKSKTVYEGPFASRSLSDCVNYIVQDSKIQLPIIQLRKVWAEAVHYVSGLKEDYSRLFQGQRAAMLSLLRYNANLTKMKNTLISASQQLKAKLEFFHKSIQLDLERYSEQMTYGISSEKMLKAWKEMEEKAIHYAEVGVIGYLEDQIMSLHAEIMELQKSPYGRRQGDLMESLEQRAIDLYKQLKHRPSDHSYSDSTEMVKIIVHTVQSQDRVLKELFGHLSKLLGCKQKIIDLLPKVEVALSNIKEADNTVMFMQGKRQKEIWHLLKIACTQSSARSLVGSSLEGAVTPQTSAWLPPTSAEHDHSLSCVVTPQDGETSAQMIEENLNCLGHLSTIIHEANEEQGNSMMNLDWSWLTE
# [7] = target: T2, Inhibitor of nuclear factor kappa-B kinase subunit alpha (Homo sapiens); details: at 1 µM
# [8] = target: T3, Inhibitor of nuclear factor kappa-B kinase subunit beta (Homo sapiens) (UniProt O14920); details: at 0.1 µM
# T3 sequence (whole entry): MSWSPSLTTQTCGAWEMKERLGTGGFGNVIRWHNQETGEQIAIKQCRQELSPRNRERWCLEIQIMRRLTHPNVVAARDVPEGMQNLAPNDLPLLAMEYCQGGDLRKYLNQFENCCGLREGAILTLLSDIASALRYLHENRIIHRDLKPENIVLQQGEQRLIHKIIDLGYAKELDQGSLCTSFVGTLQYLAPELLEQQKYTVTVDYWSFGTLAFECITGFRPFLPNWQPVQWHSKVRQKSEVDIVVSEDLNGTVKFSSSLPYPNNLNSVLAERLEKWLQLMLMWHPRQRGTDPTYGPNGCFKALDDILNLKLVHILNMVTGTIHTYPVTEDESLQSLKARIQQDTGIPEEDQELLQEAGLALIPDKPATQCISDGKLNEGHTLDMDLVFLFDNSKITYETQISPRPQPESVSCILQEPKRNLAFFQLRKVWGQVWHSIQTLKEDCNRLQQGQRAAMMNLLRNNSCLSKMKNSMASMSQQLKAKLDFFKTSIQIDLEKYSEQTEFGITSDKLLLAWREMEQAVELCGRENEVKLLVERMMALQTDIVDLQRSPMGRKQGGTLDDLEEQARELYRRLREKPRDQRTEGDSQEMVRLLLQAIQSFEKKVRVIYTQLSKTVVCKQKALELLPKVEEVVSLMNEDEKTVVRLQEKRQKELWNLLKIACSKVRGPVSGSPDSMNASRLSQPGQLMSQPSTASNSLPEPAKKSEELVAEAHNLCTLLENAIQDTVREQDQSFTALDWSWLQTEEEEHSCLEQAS
# [9] = target: T3, Inhibitor of nuclear factor kappa-B kinase subunit beta (Homo sapiens); details: at 1 µM
# [10] = target: T4, Inhibitor of nuclear factor kappa-B kinase subunit epsilon (Homo sapiens) (UniProt Q14164); details: at 0.1 µM
# T4 sequence (whole entry): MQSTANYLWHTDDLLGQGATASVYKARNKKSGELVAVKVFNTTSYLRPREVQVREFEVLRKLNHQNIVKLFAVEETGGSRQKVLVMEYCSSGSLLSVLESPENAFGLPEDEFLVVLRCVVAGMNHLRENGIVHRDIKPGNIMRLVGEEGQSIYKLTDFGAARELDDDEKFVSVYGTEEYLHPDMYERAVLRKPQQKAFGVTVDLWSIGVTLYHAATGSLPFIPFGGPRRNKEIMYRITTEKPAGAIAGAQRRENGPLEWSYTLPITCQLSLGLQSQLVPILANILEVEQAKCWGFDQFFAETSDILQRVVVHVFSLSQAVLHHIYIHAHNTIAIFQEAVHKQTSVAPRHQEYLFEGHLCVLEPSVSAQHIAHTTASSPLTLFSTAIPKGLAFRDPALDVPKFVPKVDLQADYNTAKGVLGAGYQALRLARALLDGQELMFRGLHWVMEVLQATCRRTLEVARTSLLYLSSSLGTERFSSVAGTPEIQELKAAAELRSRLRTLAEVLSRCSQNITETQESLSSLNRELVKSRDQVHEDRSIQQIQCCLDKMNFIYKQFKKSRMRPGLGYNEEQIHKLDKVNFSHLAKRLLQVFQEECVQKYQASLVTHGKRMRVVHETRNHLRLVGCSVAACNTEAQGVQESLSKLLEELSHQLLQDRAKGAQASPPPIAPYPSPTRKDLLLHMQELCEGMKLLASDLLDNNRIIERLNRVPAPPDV
# [11] = target: T4, Inhibitor of nuclear factor kappa-B kinase subunit epsilon (Homo sapiens); details: at 1 µM
# [12] = target: T5, Serine/threonine-protein kinase Nek1 (Homo sapiens) (UniProt Q96PY6); details: at 0.1 µM
# T5 sequence (whole entry): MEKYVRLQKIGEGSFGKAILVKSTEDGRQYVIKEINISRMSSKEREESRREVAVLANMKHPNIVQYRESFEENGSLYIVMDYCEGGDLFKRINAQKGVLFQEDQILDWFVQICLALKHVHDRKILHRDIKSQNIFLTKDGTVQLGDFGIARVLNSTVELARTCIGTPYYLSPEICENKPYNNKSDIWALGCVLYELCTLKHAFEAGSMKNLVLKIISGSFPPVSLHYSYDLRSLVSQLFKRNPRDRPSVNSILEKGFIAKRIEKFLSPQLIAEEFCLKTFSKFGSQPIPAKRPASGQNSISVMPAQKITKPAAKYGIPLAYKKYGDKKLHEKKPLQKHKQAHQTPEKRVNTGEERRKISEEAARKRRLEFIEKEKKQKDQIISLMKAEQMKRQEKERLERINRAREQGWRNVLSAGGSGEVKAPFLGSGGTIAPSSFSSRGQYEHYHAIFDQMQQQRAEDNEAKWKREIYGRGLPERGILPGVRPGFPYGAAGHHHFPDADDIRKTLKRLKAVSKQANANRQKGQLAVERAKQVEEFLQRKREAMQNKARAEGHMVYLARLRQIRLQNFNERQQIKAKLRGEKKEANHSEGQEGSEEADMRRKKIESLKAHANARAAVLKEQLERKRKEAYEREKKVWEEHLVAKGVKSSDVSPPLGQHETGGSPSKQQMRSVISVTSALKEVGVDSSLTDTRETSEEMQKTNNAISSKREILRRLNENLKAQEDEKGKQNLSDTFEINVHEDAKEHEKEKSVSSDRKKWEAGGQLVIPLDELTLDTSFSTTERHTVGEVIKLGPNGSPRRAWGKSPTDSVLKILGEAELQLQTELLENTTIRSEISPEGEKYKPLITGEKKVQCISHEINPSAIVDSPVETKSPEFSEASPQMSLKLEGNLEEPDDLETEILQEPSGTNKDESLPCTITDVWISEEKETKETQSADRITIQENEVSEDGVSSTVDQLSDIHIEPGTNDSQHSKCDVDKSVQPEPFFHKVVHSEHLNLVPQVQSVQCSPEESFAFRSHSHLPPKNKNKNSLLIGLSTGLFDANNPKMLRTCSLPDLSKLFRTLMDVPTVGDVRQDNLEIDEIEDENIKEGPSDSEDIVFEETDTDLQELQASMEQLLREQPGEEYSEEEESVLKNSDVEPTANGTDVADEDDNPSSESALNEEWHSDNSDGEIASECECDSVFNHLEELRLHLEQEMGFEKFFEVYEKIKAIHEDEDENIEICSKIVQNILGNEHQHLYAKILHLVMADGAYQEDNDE
# [13] = target: T5, Serine/threonine-protein kinase Nek1 (Homo sapiens); details: at 1 µM
# [14] = target: T6, Serine/threonine-protein kinase Nek2 (Homo sapiens) (UniProt P51955); details: at 0.1 µM
# T6 sequence (whole entry): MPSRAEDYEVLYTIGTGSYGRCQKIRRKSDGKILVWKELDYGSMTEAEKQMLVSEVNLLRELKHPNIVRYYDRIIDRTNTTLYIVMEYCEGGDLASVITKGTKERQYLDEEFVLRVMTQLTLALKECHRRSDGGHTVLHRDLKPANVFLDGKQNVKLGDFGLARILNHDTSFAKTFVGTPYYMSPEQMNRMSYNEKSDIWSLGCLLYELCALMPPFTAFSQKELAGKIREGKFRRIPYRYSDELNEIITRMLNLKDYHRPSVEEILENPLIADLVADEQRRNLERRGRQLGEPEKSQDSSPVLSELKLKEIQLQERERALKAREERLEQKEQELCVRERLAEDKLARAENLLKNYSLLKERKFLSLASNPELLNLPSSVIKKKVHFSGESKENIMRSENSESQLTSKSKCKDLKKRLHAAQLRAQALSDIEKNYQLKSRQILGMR
# [15] = target: T6, Serine/threonine-protein kinase Nek2 (Homo sapiens); details: at 1 µM
# [16] = target: Serine/threonine-protein kinase Nek6 (Homo sapiens) (UniProt Q9HC98); details: at 0.1 µM
# [17] = target: Serine/threonine-protein kinase Nek6 (Homo sapiens) (UniProt Q9HC98); details: at 1 µM
# [18] = target: Serine/threonine-protein kinase Nek7 (Homo sapiens) (UniProt Q8TDX7); details: at 0.1 µM
# [19] = target: Serine/threonine-protein kinase Nek7 (Homo sapiens) (UniProt Q8TDX7); details: at 1 µM
# [20] = target: T7, Serine/threonine-protein kinase Nek9 (Homo sapiens) (UniProt Q8TD19); details: at 0.1 µM;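 also: reported value is the mean percent inhibition of NEK9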
# T7 sequence (whole entry): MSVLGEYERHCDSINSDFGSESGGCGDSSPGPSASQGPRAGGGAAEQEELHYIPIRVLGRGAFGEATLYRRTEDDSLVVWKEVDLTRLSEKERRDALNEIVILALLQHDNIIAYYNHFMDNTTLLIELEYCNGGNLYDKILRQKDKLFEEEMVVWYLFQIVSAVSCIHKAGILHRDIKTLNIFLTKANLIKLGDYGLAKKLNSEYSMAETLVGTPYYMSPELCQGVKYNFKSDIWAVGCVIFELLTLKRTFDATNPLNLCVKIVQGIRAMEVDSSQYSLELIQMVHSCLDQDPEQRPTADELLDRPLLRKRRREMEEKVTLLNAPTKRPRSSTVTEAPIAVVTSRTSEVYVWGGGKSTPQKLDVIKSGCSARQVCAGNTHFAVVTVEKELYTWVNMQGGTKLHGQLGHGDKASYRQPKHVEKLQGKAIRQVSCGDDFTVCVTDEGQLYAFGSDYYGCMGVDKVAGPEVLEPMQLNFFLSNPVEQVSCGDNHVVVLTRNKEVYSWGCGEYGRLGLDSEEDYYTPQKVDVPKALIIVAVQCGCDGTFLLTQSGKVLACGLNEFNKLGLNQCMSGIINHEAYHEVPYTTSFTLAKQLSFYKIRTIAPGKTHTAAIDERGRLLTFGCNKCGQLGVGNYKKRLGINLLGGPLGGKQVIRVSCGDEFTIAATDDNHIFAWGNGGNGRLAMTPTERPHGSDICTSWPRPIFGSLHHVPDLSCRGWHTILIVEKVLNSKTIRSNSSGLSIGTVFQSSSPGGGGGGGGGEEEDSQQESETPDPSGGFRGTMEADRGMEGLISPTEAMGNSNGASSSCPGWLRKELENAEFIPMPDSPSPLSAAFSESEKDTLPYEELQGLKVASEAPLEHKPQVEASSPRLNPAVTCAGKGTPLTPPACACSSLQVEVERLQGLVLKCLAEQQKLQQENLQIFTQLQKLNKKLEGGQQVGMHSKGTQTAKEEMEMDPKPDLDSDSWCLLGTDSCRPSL
# Casein kinase II subunit alpha (Homo sapiens), sequence (P68400 whole entry, looked up): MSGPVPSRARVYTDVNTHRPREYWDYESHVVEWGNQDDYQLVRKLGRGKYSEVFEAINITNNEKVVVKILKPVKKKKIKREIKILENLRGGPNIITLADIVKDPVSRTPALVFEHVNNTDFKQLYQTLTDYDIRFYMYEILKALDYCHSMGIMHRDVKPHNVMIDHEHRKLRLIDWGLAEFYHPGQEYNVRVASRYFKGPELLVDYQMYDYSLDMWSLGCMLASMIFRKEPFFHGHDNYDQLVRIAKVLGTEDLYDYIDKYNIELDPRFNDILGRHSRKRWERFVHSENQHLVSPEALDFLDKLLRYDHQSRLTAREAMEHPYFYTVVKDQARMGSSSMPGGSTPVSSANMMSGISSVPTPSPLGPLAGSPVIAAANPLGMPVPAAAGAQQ
# Serine/threonine-protein kinase Nek7 (Homo sapiens), sequence (Q8TDX7 whole entry, looked up): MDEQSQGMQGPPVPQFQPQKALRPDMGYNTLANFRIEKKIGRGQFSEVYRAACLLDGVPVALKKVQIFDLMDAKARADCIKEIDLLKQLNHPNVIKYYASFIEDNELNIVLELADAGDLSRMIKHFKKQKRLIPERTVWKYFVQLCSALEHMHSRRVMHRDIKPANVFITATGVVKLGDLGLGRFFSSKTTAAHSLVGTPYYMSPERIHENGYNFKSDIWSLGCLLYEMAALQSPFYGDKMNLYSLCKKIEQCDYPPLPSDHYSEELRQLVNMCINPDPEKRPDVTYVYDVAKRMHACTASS
# Serine/threonine-protein kinase Nek6 (Homo sapiens), sequence (Q9HC98 whole entry): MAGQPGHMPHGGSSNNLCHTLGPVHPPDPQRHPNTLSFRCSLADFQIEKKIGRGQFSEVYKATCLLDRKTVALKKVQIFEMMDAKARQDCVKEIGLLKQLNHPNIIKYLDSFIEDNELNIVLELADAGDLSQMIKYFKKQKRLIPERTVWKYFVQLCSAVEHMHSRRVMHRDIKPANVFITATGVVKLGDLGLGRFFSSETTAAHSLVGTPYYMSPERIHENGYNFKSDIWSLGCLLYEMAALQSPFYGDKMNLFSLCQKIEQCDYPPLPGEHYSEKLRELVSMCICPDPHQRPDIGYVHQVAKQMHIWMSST
# Sphingosine kinase 1 (Homo sapiens), sequence (Q9NYA1 whole entry): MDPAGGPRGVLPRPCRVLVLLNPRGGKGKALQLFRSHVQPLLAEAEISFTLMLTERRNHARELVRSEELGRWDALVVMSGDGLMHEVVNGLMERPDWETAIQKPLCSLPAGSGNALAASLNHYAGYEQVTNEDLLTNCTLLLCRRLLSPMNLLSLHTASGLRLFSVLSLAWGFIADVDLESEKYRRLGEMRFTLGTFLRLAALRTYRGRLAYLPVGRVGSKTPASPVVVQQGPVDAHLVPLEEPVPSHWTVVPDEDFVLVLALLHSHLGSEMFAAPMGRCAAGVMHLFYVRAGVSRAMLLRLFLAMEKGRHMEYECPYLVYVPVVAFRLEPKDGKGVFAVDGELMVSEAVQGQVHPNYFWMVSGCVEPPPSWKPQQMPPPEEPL
structure (smiles),measurement,setting,value
O=C(Nc1ccc(Oc2ccc3[nH]c(NC(=O)c4ccccc4)nc3c2)cc1)Nc1cc(C(F)(F)F)ccc1F,inhibition,[1],3.13%
same,inhibition,[2],17.6%
same,inhibition,[3],-0.1%
same,inhibition,[4],2.74%
same,inhibition,[5],4.99%
same,inhibition,[6],-5.25%
same,inhibition,[7],-0.85%
same,inhibition,[8],4.57%
same,inhibition,[9],2.88%
same,inhibition,[10],3.68%
same,inhibition,[11],3.04%
same,inhibition,[12],1.92%
same,inhibition,[13],2.89%
same,inhibition,[14],4.15%
same,inhibition,[15],3.11%
same,inhibition,[16],3.73%
same,inhibition,[17],1.7%
same,inhibition,[18],4.29%
same,inhibition,[19],4.36%
same,inhibition,[20],9.72%
